# From the supplement of paper PMC13380429
# Tested on: Vero E6 infected with SARS-CoV-2
# Assay: morphology score (similarity to uninfected cells); higher = more like uninfected cells
# Details: 24 h
row,Structure (SMILES),morphology score
1,CC(C)CCC[C@@H](C)[C@H]1CC[C@H]2[C@@H]3CCC4=CC(=NO)CC[C@]4(C)[C@H]3CC[C@]12C [olesoxime] (10 µM),-0.0917
2,COc1cc2c(cc1OC)C1CC(=O)C(CC(C)C)CN1CC2 (configuration not stated) [tetrabenazine] (10 µM),0.159
3,CC(=O)OCC1=C(C(=O)O)N2C(=O)[C@@H](NC(=O)CSc3ccncc3)[C@H]2SC1 [cephapirin] (10 µM),-0.142
4,CC(=O)Nc1cccc2c1c(Sc1ccc(Cl)cc1)c(C)n2CC(=O)O (10 µM),0.187
5,O=C(N[C@@H]1CC[C@@H](c2cccc(F)c2F)CN(CC(F)(F)F)C1=O)N1CCC(n2c(=O)[nH]c3ncccc32)CC1 [telcagepant] (10 µM),0.0561
6,C=CC(=O)Nc1cccc(C)c1Nc1ncc2cc(-c3c(Cl)c(OC)cc(OC)c3Cl)ccc2n1 (10 µM),0.567
7,Cc1cc(CC(C)CC(C)(C)C)n(O)c(=O)c1 (configuration not stated) [piroctone-olamine] (10 µM),0.406
8,C[C@@H](Oc1ccc2[nH]nc(/C=C/c3cnn(CCO)c3)c2c1)c1c(Cl)cncc1Cl (10 µM),-0.00865
9,CN(C)CCOC(=O)COc1ccc(Cl)cc1 [meclofenoxate] (10 µM),-0.0664
10,COc1cc(C(C)=O)ccc1OCCCN1CCC(c2noc3cc(F)ccc23)CC1 [iloperidone] (10 µM),-0.112
11,NC1CCN(c2nc3c(cc2F)c(=O)c(C(=O)O)cn3-c2ccc(F)cc2F)C1 (configuration not stated) [tosufloxacin] (10 µM),-0.115
12,Cc1c(-c2ccc(-c3ccccc3F)cc2)nc2ccc(F)cc2c1C(=O)O [brequinar] (10 µM),0.115
